This note sets out measurements from PubChem BioAssay (Tox21).

A short description of assay [1]: qHTS assay to identify small molecule antagonists of the estrogen receptor beta (ER-beta) signaling pathway - cell viability counter screen (AID 1259382). Note: nearly all actives have a fitted effect of over 55% in size. Note: potency is the fitted concentration of half-maximal effect. The gist of the method: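 Readout: luminescence, CellTiter-Glo, same wells as bla assay. System: ER-beta-UAS-bla GripTite HEK293T, 2% charcoal-stripped FBS. Exposure: compounds plus 1nM 17-beta-estradiol, 16 hr, 37C.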
For orientation: qHTS replaces the single test concentration by a dilution series.

Assay [2] addresses Estrogen receptor (Homo sapiens) (UniProt P03372). The assay can be described thus: qHTS assay to identify small molecule agonists of the estrogen receptor alpha (ER-alpha) signaling pathway in the presence of an antagonist (AID 1259383; calls by dose curve; note: nearly all actives have a fitted effect of over 15% in size; note: potency is the fitted concentration of half-maximal effect; for activation: top concentration of the series differs between compounds). An outline of the steps: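 Quantitative HTS confirmation: compounds titrated at 15 concentrations onto estrogen-deprived VM7Luc4E2 cells carrying a four-ERE luciferase construct, with ICI-182,780 present at 10.0nM final. Signal is luminescence after 22hr exposure.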

The nature of assay [3]: qHTS assay to identify small molecule agonists of the estrogen receptor alpha (ER-alpha) signaling pathway in the presence of an antagonist - cell viability counter screen (AID 1259386).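 Note: cells exposed to compounds for 22 h at 37 °C before the viability read; nearly all actives have a fitted effect of over 30% in size.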 Note: potency is the fitted concentration of half-maximal effect. An outline of the steps: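 The test measures whether compounds kill ER-alpha reporter cells (VM7Luc4E2) under antagonist co-treatment (ICI-182,780, 10.0nM). Fluorescence from CellTiter-Fluor is read after a 22hr exposure.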

In assay [4] the target is Progesterone receptor (Homo sapiens) (UniProt P06401). The assay can be described thus: qHTS assay to identify small molecule agonists of the progesterone receptor (PR) signaling pathway (AID 1346784; calls by dose curve; note: nearly all actives have a fitted effect of over 30% in size). The gist of the method:
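Using charcoal-stripped serum (2%) to limit endogenous steroids, PR-UAS-bla HEK 293T cells received compounds for 16 hr at 37C after 6 hr plating; beta-lactamase FRET fluorescence was recorded following 2 hr substrate loading at room temperature.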

Assay [5] shares this target. In words: qHTS assay to identify small molecule antagonists of the progesterone receptor (PR) signaling pathway (AID 1346795; active = well fitted inhibition curve with a large enough effect in the signal ratio in the repeat runs, not every such curve was filed as active; the % refers to the signal ratio; note: potency is the fitted concentration of half-maximal effect). The gist of the method: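 Inhibition of R5020-induced (1 nM final) beta-lactamase reporter signal in PR-UAS-bla HEK293T cells was scored by FRET fluorescence after overnight (16 hr) compound treatment.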
Assay [6] is described as follows: qHTS assay to identify small molecule antagonists of the progesterone receptor (PR) signaling pathway - cell viability counter screen (AID 1346798). Note: nearly all actives have a fitted effect of over 50% in size. Note: potency is the fitted concentration of half-maximal effect. An outline of the steps: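 ATP content as viability readout: CellTiter-Glo luminescence, 30 min room temperature, in PR-UAS-bla HEK293T cells after 16 hr compound/R5020 treatment at 37C and 5% CO2.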
Assay [7] in a line: qHTS assay to identify small molecule agonists of the progesterone receptor (PR) signaling pathway - cell viability counter screen (AID 1346799; calls by dose curve; note: nearly all actives have a fitted effect of over 45% in size; note: potency is the fitted concentration of half-maximal effect). An outline of the steps:
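Cytotoxicity in PR-bla HEK293T cells: 16 h compound, 37C; CellTiter-Glo added post-FRET read; luminescence after 30 min RT.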

Assay [8] in a line: qHTS assay to identify small molecule antagonists of the TGF-beta/Smad signaling pathway - cell viability counter screen (AID 1346824). Note: nearly all actives have a fitted effect of over 50% in size. The gist of the method: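 Cytotoxicity counter-screen run in the same wells as the beta-lactamase Smad reporter read: CellTiter-Glo luminescence after 30 min at room temperature. HEK 293T SBE-bla cells had 5 hr compound exposure at 37 C with TGF-beta1 (0.25 ng/mL stock).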

The nature of assay [9]: qHTS assay to identify small molecule agonists of the TGF-beta/Smad signaling pathway - cell viability counter screen (AID 1346829). Note: top concentration of the series differs between compounds; nearly all actives have a fitted effect of over 45% in size. The gist of the method:
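In parallel with the Smad reporter read, viability of HEK 293T cells stably carrying SBE-bla is quantified by ATP luminescence following 5 hr compound treatment.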

The nature of assay [10]: qHTS assay to identify small molecule agonists of the TGF-beta/Smad signaling pathway (AID 1346859; active = well fitted activation curve with a large enough effect in the signal ratio in the repeat runs, not every such curve was filed as active; the % refers to the signal ratio; note: series mostly up to about 77 µM). An outline of the steps: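 Stable Smad binding element-beta-lactamase HEK 293T cells; 5 hr compound exposure at 37 C under 5% CO2; 2 hr room-temperature substrate step; fluorescence excited at 405 nm, collected at 460 nm and 530 nm.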
Assay [11] concerns the target Thyrotropin-releasing hormone receptor (Homo sapiens) (UniProt P34981). In words: qHTS assay to identify small molecule antagonists of the thyrotropin-releasing hormone receptor (TRHR) signaling pathway (AID 1346877; active = well fitted inhibition curve with a large enough effect in the repeat runs, not every such curve was filed as active; note: series mostly up to about 51 µM). The gist of the method: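 Overnight-plated (18 h, 37 °C) HEK293 cells expressing TRHR were dye-loaded 2 h, treated with compound, then stimulated with TRH at 1 nM final. Fluorescence intensity was captured every second for 3 min.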

Assay [12] has the same target. In words: qHTS assay to identify small molecule agonists of the thyrotropin-releasing hormone receptor (TRHR) signaling pathway (AID 1346891; calls by dose curve;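 note: HEK293 cells expressing TRHR with calcium dye readout; series mostly up to about 58 µM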). An outline of the steps:
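In 1536-format, 1500 TRHR-Hek293 cells per well grew 18 h, took up calcium dye for 2 h at 37 °C, received compound, and were read kinetically; 15-point titrations, triplicates.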

The nature of assay [13]: Human pregnane X receptor (PXR) small molecule agonists, qHTS cell viability counter screen (AID 1346977). Note: nearly all actives have a fitted effect of over 50% in size. Note: potency is the fitted concentration of half-maximal effect. An outline of the steps:
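Readout is CellTiter-Fluor fluorescence from PXR-Luc HepG2 cells. Plated cells rested 5hr, then were treated with compounds for 24hr at 37C and 5% CO2, with reagent present during the last hour.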

A short description of assay [14]: Caspase-3/7 induction in HepG2 cells by small molecules, qHTS assay (AID 1346978). Note: nearly all actives have a fitted effect of over 15% in size. Note: potency is the fitted concentration of half-maximal effect. The gist of the method:
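Caspase-3/7 induction was measured by Caspase-Glo 3/7 luminescence (30 min, room temperature) after a 17 hr compound exposure of wild-type HepG2 cells seeded at 2,000 per well and pre-incubated 5 hr.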

Assay [15] can be described thus: Caspase-3/7 induction in CHO-K1 cells by small molecules, qHTS cell viability counter screen (AID 1346979). Note: nearly all actives have a fitted effect of over 35% in size. Note: potency is the fitted concentration of half-maximal effect. The gist of the method:
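To flag cytotoxic compounds, treated CHO-K1 wild-type cells were given CellTiter-Fluor at 16hr and read fluorescently after 1hr at 37C; the caspase-3/7 luminescence was measured in these same wells.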

Assay [16] is described as follows: Caspase-3/7 induction in CHO-K1 cells by small molecules, qHTS assay (AID 1346980). Note: nearly all actives have a fitted effect of over 15% in size. An outline of the steps: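 Luminescent Caspase-Glo 3/7 read (30min, room temperature) quantified apoptosis induction. Cells were wild-type CHO-K1, treated with compound for 17hr at 37 C and 5% CO2.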
In assay [17] the target is Nuclear receptor subfamily 1 group I member 2 (Homo sapiens) (UniProt O75469). The assay can be described thus: Human pregnane X receptor (PXR) small molecule agonists, qHTS assay (AID 1346982). Note: nearly all actives have a fitted effect of over 35% in size. Note: potency is the fitted concentration of half-maximal effect. An outline of the steps:
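Stable HepG2 line reporting PXR-mediated CYP3A4 expression via luciferase. Treatment: 24 hr with compounds in DMSO at 37 C. Detection: ONE-Glo luminescence.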

A short description of assay [18]: Caspase-3/7 induction in HepG2 cells by small molecules, qHTS cell viability counter screen (AID 1346981). Note: nearly all actives have a fitted effect of over 30% in size. Note: potency is the fitted concentration of half-maximal effect. The gist of the method:
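Treatment of HepG2 cells with DMSO-delivered compounds ran 16 hr at 37 C following a 5-hr pre-incubation of 2,000 cells/well. CellTiter-Fluor fluorescence, read after 1 hr, served as the viability measure in a qHTS format.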

The nature of assay [19]: qHTS assay to identify small molecule agonists or antagonists of the thyroid stimulating hormone receptor (TSHR) signaling pathway - wild type cell line counter screen (AID 1259384; calls by dose curve). An outline of the steps:
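Counter screen in untransfected Hek293: compounds (15-point titration, triplicate) plus phosphodiesterase inhibitor Ro20-1724 added after 18 h plating; 30 min RT. Intracellular cAMP via competitive d2/cryptate immunoassay, 1 h incubation.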

Assay [20] has as its target Thyrotropin receptor (Homo sapiens) (UniProt P16473). The assay can be described thus: qHTS assay to identify small molecule antagonists of the thyroid stimulating hormone receptor (TSHR) signaling pathway (AID 1259385; calls by dose curve; note: nearly all actives have a fitted effect of over 20% in size). The gist of the method:
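Antagonist mode: compound-treated TSHR-expressing HEK293 cells were stimulated with 1.5 ng/mL TSH (final) in presence of Ro20-1724 for 30 min at RT. HTRF cAMP detection after 1 h; each compound tested at 15 concentrations, triplicate.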

Values without a mark were called inactive. Records with an inconclusive call do not appear. The source made the active and inactive calls. Unless noted, calls come from the whole dose curve; as a rule, active = well fitted curve in the direction sought with a large enough effect in the repeat runs; inconclusive = weak or mixed curves; inactive = no such curve, though single readings can be large; an effect the other way counts as inactive or inconclusive.

Sequence of Progesterone receptor (Homo sapiens) (P06401 whole entry, looked up): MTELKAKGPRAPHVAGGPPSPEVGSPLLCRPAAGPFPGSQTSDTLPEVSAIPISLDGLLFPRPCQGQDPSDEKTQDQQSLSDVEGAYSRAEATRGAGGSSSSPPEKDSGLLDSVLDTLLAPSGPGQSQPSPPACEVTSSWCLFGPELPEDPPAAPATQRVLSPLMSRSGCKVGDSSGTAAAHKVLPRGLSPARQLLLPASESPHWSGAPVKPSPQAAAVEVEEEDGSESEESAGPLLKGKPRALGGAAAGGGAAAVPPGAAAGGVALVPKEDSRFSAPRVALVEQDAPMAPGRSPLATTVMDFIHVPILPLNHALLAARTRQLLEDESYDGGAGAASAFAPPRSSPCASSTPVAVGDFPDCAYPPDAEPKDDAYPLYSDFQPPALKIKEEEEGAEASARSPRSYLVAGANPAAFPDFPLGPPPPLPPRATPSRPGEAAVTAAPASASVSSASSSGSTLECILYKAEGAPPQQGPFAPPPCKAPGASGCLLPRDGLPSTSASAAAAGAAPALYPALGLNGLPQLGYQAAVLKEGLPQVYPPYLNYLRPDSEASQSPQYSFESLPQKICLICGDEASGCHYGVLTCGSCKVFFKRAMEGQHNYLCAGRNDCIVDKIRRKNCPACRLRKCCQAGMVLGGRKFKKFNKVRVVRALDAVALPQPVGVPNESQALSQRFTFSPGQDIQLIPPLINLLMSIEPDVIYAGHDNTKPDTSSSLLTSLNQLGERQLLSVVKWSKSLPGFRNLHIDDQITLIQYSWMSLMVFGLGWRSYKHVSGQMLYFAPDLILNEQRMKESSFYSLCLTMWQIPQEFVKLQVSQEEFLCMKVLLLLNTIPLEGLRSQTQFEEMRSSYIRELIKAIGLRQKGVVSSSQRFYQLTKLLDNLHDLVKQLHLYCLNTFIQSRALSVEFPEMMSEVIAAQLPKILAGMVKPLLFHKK
Sequence of Nuclear receptor subfamily 1 group I member 2 (Homo sapiens) (O75469 whole entry, looked up): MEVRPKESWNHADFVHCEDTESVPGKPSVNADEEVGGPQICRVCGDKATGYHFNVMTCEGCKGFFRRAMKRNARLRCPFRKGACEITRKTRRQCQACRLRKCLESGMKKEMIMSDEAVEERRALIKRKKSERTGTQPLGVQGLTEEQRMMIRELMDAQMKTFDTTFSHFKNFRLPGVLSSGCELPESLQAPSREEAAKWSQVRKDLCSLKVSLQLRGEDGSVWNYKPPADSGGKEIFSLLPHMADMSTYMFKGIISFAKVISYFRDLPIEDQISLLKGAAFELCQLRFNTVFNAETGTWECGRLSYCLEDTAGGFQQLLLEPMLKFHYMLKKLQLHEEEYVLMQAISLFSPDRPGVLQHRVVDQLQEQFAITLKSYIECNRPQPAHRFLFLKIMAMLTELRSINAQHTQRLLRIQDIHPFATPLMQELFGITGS
Sequence of Estrogen receptor (Homo sapiens) (P03372 whole entry, looked up): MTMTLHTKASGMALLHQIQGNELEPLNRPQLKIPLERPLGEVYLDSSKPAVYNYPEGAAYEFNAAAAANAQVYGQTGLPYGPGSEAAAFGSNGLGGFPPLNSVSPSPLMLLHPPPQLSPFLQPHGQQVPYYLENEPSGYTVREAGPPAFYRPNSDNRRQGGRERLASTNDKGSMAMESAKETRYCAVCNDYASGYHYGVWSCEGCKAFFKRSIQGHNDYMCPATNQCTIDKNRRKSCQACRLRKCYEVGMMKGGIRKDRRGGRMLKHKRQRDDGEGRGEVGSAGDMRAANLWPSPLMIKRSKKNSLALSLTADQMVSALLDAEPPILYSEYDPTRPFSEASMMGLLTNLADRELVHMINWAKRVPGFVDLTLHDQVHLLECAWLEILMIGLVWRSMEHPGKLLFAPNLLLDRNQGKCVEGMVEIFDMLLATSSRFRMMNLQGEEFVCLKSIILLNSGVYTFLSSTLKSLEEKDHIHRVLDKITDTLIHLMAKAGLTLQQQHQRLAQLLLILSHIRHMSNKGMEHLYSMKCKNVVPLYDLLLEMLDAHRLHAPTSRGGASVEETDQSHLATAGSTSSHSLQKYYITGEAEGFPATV
Sequence of Thyrotropin-releasing hormone receptor (Homo sapiens) (P34981 whole entry, looked up): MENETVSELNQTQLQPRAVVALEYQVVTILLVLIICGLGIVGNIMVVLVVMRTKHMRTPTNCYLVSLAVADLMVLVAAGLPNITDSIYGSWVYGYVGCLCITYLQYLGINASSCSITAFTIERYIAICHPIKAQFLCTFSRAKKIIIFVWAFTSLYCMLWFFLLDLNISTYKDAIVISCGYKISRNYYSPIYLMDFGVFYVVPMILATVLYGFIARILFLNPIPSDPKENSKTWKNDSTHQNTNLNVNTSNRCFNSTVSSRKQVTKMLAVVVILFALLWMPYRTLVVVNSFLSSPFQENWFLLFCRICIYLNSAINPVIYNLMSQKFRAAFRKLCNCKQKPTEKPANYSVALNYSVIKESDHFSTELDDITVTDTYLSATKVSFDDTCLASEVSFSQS
Sequence of Thyrotropin receptor (Homo sapiens) (P16473 whole entry, looked up): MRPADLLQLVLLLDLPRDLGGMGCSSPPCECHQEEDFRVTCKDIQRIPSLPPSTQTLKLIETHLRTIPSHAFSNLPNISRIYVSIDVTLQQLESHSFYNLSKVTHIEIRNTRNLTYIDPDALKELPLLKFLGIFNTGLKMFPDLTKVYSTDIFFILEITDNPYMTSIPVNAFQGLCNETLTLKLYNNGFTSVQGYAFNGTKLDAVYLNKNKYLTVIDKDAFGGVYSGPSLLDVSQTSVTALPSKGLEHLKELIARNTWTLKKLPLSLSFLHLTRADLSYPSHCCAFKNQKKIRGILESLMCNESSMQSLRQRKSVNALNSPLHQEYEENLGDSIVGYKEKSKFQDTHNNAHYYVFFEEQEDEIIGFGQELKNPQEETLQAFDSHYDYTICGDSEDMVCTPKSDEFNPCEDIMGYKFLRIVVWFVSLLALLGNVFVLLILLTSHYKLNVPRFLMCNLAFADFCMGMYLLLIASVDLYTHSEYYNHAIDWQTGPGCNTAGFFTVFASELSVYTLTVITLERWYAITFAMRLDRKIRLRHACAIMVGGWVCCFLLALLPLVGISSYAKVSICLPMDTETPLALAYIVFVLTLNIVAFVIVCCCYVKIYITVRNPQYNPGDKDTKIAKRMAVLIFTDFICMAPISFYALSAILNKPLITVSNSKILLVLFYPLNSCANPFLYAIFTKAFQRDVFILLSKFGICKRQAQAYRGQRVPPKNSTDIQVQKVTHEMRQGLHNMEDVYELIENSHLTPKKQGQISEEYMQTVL

Take `O=[N+]([O-])c1ccc(CO)cc1`: the Potency entry in assay [1], in assay [2], in [3], in assay [5], in [6] and in assay [7] was “inactive” each time. Moreover, the Potency entry in assay [8], in assay [9], in [11], in assay [12], in [13] and in assay [14] was “inactive” throughout. Also, the Potency entry in assay [15], in [16] and in assay [17] was “inactive” throughout. Further, the result in assay [4] and in assay [10] was inactive.
Take `CSc1nnc(C(C)(C)C)c(=O)[nH]1`: the Potency result in assay [1], in assay [2], in assay [3], in assay [5], in [8] and in assay [9] was “inactive” in each case. For the same compound, the Potency result in assay [11], in assay [12], in assay [13], in assay [14], in [16] and in [18] was “inactive” each time. Besides, the compound was called inactive in assay [4] and in [10].
With `CCOc1ccc([N+](=O)[O-])cc1`, the Potency entry in assay [1], in [3], in assay [8], in assay [9], in assay [13] and in [16] was “inactive” each time. Besides, the Potency result in [17] is “inactive”. Moreover, the Potency in [2] is 24.7 µM (active); in assay [5], 27.7 µM (active); in assay [14], 55.3 µM (active). Moreover, the compound was classed as inactive in [10].
For `CN1CCN(c2ccccc2/C=C2\SCCN(c3ccc(Cl)c(Cl)c3)C2=O)CC1`, the Potency in [1] is 61.1 µM (active); in [3], 68.6 µM (active); in assay [13] it was 27.3 µM (active); in [14] it was 61.1 µM (active); in [15], 61.1 µM (active); in assay [18], 61.1 µM (active). Moreover, the Potency entry in assay [2] and in assay [19] was “inactive” each time.
`CCc1c(C)cc(N)c(CC)c1N`: the Potency entry in assay [1], in assay [2], in assay [19], in [3], in assay [5] and in assay [6] was “inactive” in each case. The Potency result in [7], in assay [9], in [11], in assay [12], in [13] and in assay [14] was “inactive” each time. For the same compound, the Potency entry in [15] and in assay [16] was “inactive” in each case. For the same compound, the result in [4] and in assay [10] was inactive. Besides, the Potency in assay [17] is 24.3 µM (active).
Turning to `O=C1CCCCCCCCCCCCCC1`, the Potency result in assay [1], in [2], in assay [19], in [3], in assay [5] and in assay [6] was “inactive” each time. Besides, the Potency result in assay [7], in assay [8], in [9], in assay [11], in assay [13] and in assay [14] was “inactive” in each case. For the same compound, the Potency result in assay [15], in [16] and in assay [17] was “inactive” each time. In addition, the outcome in [4] and in [10] was inactive.
As for `CN[C@H]1CC[C@@H](c2ccc(Cl)c(Cl)c2)c2ccc(S(N)(=O)=O)cc21`, the Potency in [1] is 21.7 µM (active); in assay [6], 48.6 µM (active); in [7] it was 48.6 µM (active); in assay [13] it was 61.1 µM (active); in [18], 61.1 µM (active). In addition, the Potency entry in assay [2], in [19], in assay [3], in assay [8], in [11] and in assay [12] was “inactive” each time. The Potency result in [17] was “inactive”. Further, the result in assay [10] was inactive.
In the case of `Cc1cc(Br)ccc1NC(=O)CCl`, the Potency is 30.6 µM (active) in assay [1]; 15.4 µM (active) in assay [6]; 27.3 µM (active) in assay [7]; 54.5 µM (active) in assay [13]; 21.7 µM (active) in [15]; 61.1 µM (active) in assay [18]. Moreover, the Potency in assay [17] is 3.44 µM (active). Further, the Potency entry in assay [2], in assay [19], in assay [20], in [8], in [11] and in assay [12] was “inactive” each time. Further, the Potency result in [14] and in [16] was “inactive” throughout. The compound was called inactive in [4].
